Measured values from article PMC5540273 (PLoS ONE, 2017).

system: T1, FAK; conditions: concentration: 1 μM,replicates: in singlicate; n = 1
T1 construct: gene PTK2
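Further: KINOMEscan kinase panel screen.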

Row | SMILES | %Inh
1 | O=C(Nc1cccc(C(F)(F)F)c1)c1cccc(Oc2ccc3nccn3n2)c1 | 38%
2 | CCCC(=O)Nc1n[nH]c2ncccc12 [SB-601436] | 0%
3 | C[C@@H]1CNc2c(sc3ccc4nc(-c5ccc(O)cc5)ccc4c23)C(=O)N1 | 6%
4 | COC(=O)c1cccc(NC(=O)NC2CCN(c3ccnc(NCc4ccc(F)cc4)n3)CC2)c1 [GSK1379860] | 0%
5 | CC(=O)Nc1ccc(-c2cc3ncnc(SCC(=O)O)c3s2)cc1 | 1%
6 | NC(=O)c1ccc(-c2cc3ncnc(SCC(=O)O)c3s2)cc1 | 0%
7 | C[C@@H]1CCN(C(=O)N2CCCC2)C[C@@H]1N(C)c1ncnc2[nH]ccc12 | 97.3%
8 | CCn1c(-c2nonc2N)nc2cncc(Br)c21 [SB-738004] | 9%
9 | Cc1ccc(CC(=O)N2CCc3cc(-c4cn(C)c5ncnc(N)c45)ccc32)cc1 [GSK2634758] | 0%
10 | Nc1nccc(-c2ccc3c(N)n[nH]c3c2)n1 [GSK1034945] | 0%
11 | COc1cccc(C2=C(Nc3cccc(Cl)c3)C(=O)NC2=O)c1 [SB-341556] | 0%
12 | Cc1n[nH]c2cc(Nc3ccnc(Nc4cccc(CN5CCOCC5)c4)n3)ccc12 [GW682569] | 0%
13 | Cl.Cl.NC[C@H](CC1CCCCC1)NC(=O)c1ccc(-c2ccnc3[nH]ccc23)s1 [GSK1581428] | 48%
14 | COc1cc2c(Nc3ccc(NC(=O)c4ccccc4)cc3)ncnc2cc1OCCCN1CCOCC1 [GSK301329] | 0%
15 | C[C@@H](Oc1cc(-n2cnc3ccc(-c4ccncc4)cc32)sc1C(N)=O)c1ccccc1Cl [GSK483724] | 0%
16 | NC(=O)Nc1sc(-c2ccc(F)cc2)cc1C(N)=O [GW789449] | 5%
17 | CN(c1ccc2c(c1)nc(NCc1ccc(F)cc1)n2C)c1ccnc(Nc2ccc(CS(C)(=O)=O)cc2)n1.Cl [GW813244] | 22%
18 | c1ccc(Oc2ccc(Nc3ccnc4ccc(-c5ccccn5)cc34)cc2)cc1 [GW407034] | 0%
19 | CS(=O)c1ccc(-c2coc3ccc(-c4n[nH]c(=O)o4)cc23)cc1 (centres unmarked) | 0%
20 | CCN1CCN(CCCC(=O)Nc2n[nH]c3nc(-c4ccc(O)cc4)c(Br)cc23)CC1 [SB-731579] | 0%
21 | CC(=O)c1c(-c2ccncc2)[nH]c(-c2ccncc2)c1C [GW493036] | 0%
22 | CSc1nccc(-c2c(-c3ccc(F)cc3)ncn2CCCN2CCOCC2)n1.Cl [SB-217146] | 0%
23 | CN1CCN(CCNc2nc3cc(Oc4ccc(NC(=O)Nc5cc(C(F)(F)F)ccc5F)cc4)ccc3[nH]2)CC1.Cl.Cl [GW768504] | 11%
24 | C[C@@H](Oc1cc(-n2cnc3cc(-c4ccncc4)ccc32)sc1C(N)=O)c1ccccc1Cl [GSK479719] | 0%
25 | O=C(Nc1cccc(Oc2ccc3nccn3n2)c1)Nc1cccc(C(F)(F)F)c1 | 2%

system: FER; conditions: concentration: 1 μM,replicates: in singlicate; n = 1

Row | SMILES | %Inh
26 | COc1ccc(Nc2nccc(N3CCC(NC(=O)c4cccc(C#N)c4)C3)n2)cc1 (centres unmarked) [GSK1379730] | 27%
27 | C[C@@H](Oc1cc(-n2cnc3cc(-c4cnn(C)c4)ccc32)sc1C(N)=O)c1ccccc1Cl [GSK580432] | 38%
28 | O=C(Nc1n[nH]c2cc(-c3ccco3)ccc12)C1CC1 [SB-737447] | 0%
29 | COC(=O)Nc1nc2cc(Oc3ccc(NC(=O)Nc4cc(C(F)(F)F)ccc4Cl)cc3)ccc2[nH]1.Cl [GW697465] | 24%
30 | Cc1cccc2c(-c3ccncc3)c(-c3ccc(F)cc3)nn12.Cl [GW461487] | 4%
31 | O=c1[nH]cc(-c2ccc(O)cc2)c2sc(-c3ccncc3)cc12 [GSK1033723] | 1%
32 | COc1cccc(CNC(=O)NC2CCN(c3ccnc(Nc4cc(OC)c(OC)c(OC)c4)n3)C2)c1 (centres unmarked) [GSK1379765] | 26%
33 | COc1cccc(OC)c1C(=O)Nc1cccc(-c2nn3ccccc3c2-c2ccnc(Nc3cccc(F)c3)n2)c1 [GSK361065] | 24%
34 | CC(=O)Nc1nc2cnc(Nc3cc(NC(=O)c4cccc(CC(C)(C)C#N)c4)ccc3C)nc2s1 | 0%
35 | CC(C)S(=O)(=O)N1CCN(Cc2ccc3c(c2)nc(NC(=O)c2ccsc2)n3C[C@H](O)c2ccccc2)CC1 [GW635815] | 39%
36 | Cc1ccc(Nc2ccnc(Nc3ccc4c(c3)CS(=O)(=O)C4)n2)cc1O.Cl [GW579362] | 52%
37 | Cc1nnc(-c2ccc3occ(-c4ccc(S(C)=O)cc4)c3n2)o1 (centres unmarked) | 0%
38 | O=C(Nc1cccc(C(F)(F)F)c1)c1cccc(Oc2ccc3nccn3n2)c1 | 5%
39 | CCCC(=O)Nc1n[nH]c2ncccc12 [SB-601436] | 0%
40 | C[C@@H]1CNc2c(sc3ccc4nc(-c5ccc(O)cc5)ccc4c23)C(=O)N1 | 0%
41 | COC(=O)c1cccc(NC(=O)NC2CCN(c3ccnc(NCc4ccc(F)cc4)n3)CC2)c1 [GSK1379860] | 10%
42 | CC(=O)Nc1ccc(-c2cc3ncnc(SCC(=O)O)c3s2)cc1 | 0%
43 | NC(=O)c1ccc(-c2cc3ncnc(SCC(=O)O)c3s2)cc1 | 0%
44 | C[C@@H]1CCN(C(=O)N2CCCC2)C[C@@H]1N(C)c1ncnc2[nH]ccc12 | 36%

Row | SMILES | %Inh
45 | CCn1c(-c2nonc2N)nc2cncc(Br)c21 [SB-738004] | 10%
46 | Cc1ccc(CC(=O)N2CCc3cc(-c4cn(C)c5ncnc(N)c45)ccc32)cc1 [GSK2634758] | 19%
47 | Nc1nccc(-c2ccc3c(N)n[nH]c3c2)n1 [GSK1034945] | 0%
48 | COc1cccc(C2=C(Nc3cccc(Cl)c3)C(=O)NC2=O)c1 [SB-341556] | 0%
49 | Cc1n[nH]c2cc(Nc3ccnc(Nc4cccc(CN5CCOCC5)c4)n3)ccc12 [GW682569] | 8%
50 | Cl.Cl.NC[C@H](CC1CCCCC1)NC(=O)c1ccc(-c2ccnc3[nH]ccc23)s1 [GSK1581428] | 14%
51 | COc1cc2c(Nc3ccc(NC(=O)c4ccccc4)cc3)ncnc2cc1OCCCN1CCOCC1 [GSK301329] | 4%
52 | C[C@@H](Oc1cc(-n2cnc3ccc(-c4ccncc4)cc32)sc1C(N)=O)c1ccccc1Cl [GSK483724] | 39%
53 | NC(=O)Nc1sc(-c2ccc(F)cc2)cc1C(N)=O [GW789449] | 0%
54 | CN(c1ccc2c(c1)nc(NCc1ccc(F)cc1)n2C)c1ccnc(Nc2ccc(CS(C)(=O)=O)cc2)n1.Cl [GW813244] | 20%
55 | c1ccc(Oc2ccc(Nc3ccnc4ccc(-c5ccccn5)cc34)cc2)cc1 [GW407034] | 18%
56 | CS(=O)c1ccc(-c2coc3ccc(-c4n[nH]c(=O)o4)cc23)cc1 (centres unmarked) | 0%
57 | CCN1CCN(CCCC(=O)Nc2n[nH]c3nc(-c4ccc(O)cc4)c(Br)cc23)CC1 [SB-731579] | 0%
58 | CC(=O)c1c(-c2ccncc2)[nH]c(-c2ccncc2)c1C [GW493036] | 2%
59 | CSc1nccc(-c2c(-c3ccc(F)cc3)ncn2CCCN2CCOCC2)n1.Cl [SB-217146] | 0%
60 | CN1CCN(CCNc2nc3cc(Oc4ccc(NC(=O)Nc5cc(C(F)(F)F)ccc5F)cc4)ccc3[nH]2)CC1.Cl.Cl [GW768504] | 20%
61 | C[C@@H](Oc1cc(-n2cnc3cc(-c4ccncc4)ccc32)sc1C(N)=O)c1ccccc1Cl [GSK479719] | 13%
62 | O=C(Nc1cccc(Oc2ccc3nccn3n2)c1)Nc1cccc(C(F)(F)F)c1 | 0%
